About 83,000 compounds went through this panel and 20% of them were active in at least one assay; those are over-represented in the sample as a whole.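 48-hour exposure, single concentration, 96-well plates; percent growth endpoint where 0 means no net growth. Active: below 10.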 Activity calls are given as the source filed them.
What was measured:
Assay in all cases: NCI-60 one-dose screen, 48 h (100 = growth as untreated, 0 = no growth, -100 = all killed)
Settings in all cases: 10 µM unless noted
T-47D breast = system: T-47D breast
BT-549 breast = system: BT-549 breast
MDA-MB-435 melanoma = system: MDA-MB-435 melanoma
SW-620 colon = system: SW-620 colon
MCF7 breast = system: MCF7 breast
HCT-116 colon = system: HCT-116 colon
HCC-2998 colon = system: HCC-2998 colon
KM12 colon = system: KM12 colon

Measured: growth

COc1c(N2CC3CCCNC3C2)c(F)cc2c(=O)c(C(=O)N/N=C/c3ccc4c(c3)OCO4)cn(C3CC3)c12 (configuration not stated)
inactive: T-47D breast 76.7% | BT-549 breast 94.9% | MDA-MB-435 melanoma 102% | SW-620 colon 47.1% | MCF7 breast 14.6% | HCT-116 colon 32.7% | HCC-2998 colon 54.8% | KM12 colon 88%

CCCCCc1ccc(S(=O)(=O)Nc2cccc(-c3csc(NC(=O)CCCCCN4CCN(C)CC4)n3)c2)cc1
active: MDA-MB-435 melanoma -33.8% | SW-620 colon -27.1% | MCF7 breast -1.18% | HCT-116 colon -36.2% | HCC-2998 colon -18%
inactive: T-47D breast 43.7% | BT-549 breast 93.5% | KM12 colon 57.4%

O=C(CSc1nc2ccccc2c(=O)n1-c1ccccc1)Nc1cccc(C(=O)/C=C/c2ccccc2)c1
inactive: T-47D breast 76.8% | BT-549 breast 112% | MDA-MB-435 melanoma 93.2% | SW-620 colon 90% | MCF7 breast 19% | HCC-2998 colon 113% | KM12 colon 87.5%
active: HCT-116 colon -13.7%

Cc1ccc2c(c1)C13C(=C2Br)CCCN1C(=O)c1ccccc13 (configuration not stated)
inactive: T-47D breast 86.8% | BT-549 breast 104% | MDA-MB-435 melanoma 54.8% | SW-620 colon 93.7% | MCF7 breast 74.3% | HCT-116 colon 96.5% | HCC-2998 colon 113% | KM12 colon 91.5%

Cc1ccc2sc3c(c2c1)OC(N)=C(C#N)C3c1ccc(Cl)cc1 (configuration not stated)
active: MDA-MB-435 melanoma -10.7%
inactive: T-47D breast 56.6% | BT-549 breast 26.3% | SW-620 colon 63.4% | MCF7 breast 13.8% | HCT-116 colon 88% | HCC-2998 colon 84.8% | KM12 colon 45.5%

NS(=O)(=O)c1ccc(-n2cc(CN3CCCCC3)nn2)cc1
inactive: T-47D breast 110% | BT-549 breast 108% | MDA-MB-435 melanoma 106% | SW-620 colon 106% | MCF7 breast 96.9% | HCT-116 colon 107% | HCC-2998 colon 106% | KM12 colon 95.3%

Cc1cc2nc(C(Cl)Cl)nc(-c3cccs3)n2n1
active: HCC-2998 colon -54.4% | KM12 colon -26.4%
inactive: T-47D breast 30.6% | BT-549 breast 74.1% | MDA-MB-435 melanoma 26.3% | SW-620 colon 10.9% | MCF7 breast 12.1% | HCT-116 colon 12.2%

O=C(CSc1nnc(-c2ccc(Cl)cc2)n1-c1ccccc1)Nc1cccc(Cl)c1
inactive: T-47D breast 48.2% | BT-549 breast 61.6% | MDA-MB-435 melanoma 72.9% | SW-620 colon 49.8% | MCF7 breast 65.1% | HCT-116 colon 12.8% | HCC-2998 colon 83.8% | KM12 colon 71.9%

Cc1ccc2c(c1)C(=O)/C(=C/c1cccc(F)c1)S2
inactive: T-47D breast 101% | BT-549 breast 134% | MDA-MB-435 melanoma 98.1% | SW-620 colon 105% | MCF7 breast 73.7% | HCT-116 colon 105% | HCC-2998 colon 113% | KM12 colon 101%

C#Cc1ccc(C(=O)NCc2ccc(/C=C/C(=O)c3nccn3C)cc2)cc1
active: HCC-2998 colon 9.76%
inactive: T-47D breast 34% | BT-549 breast 51% | MDA-MB-435 melanoma 26.2% | SW-620 colon 10.5% | MCF7 breast 12.2% | HCT-116 colon 14% | KM12 colon 15.5%

O=C(CN1CCN(c2cc(=O)n(-c3ccccc3)c3ccccc23)CC1)Nc1ccc(F)cc1
inactive: T-47D breast 30.2% | BT-549 breast 59.1% | MDA-MB-435 melanoma 65.4% | SW-620 colon 91.6% | MCF7 breast 37.9% | HCT-116 colon 58.7% | HCC-2998 colon 94.4% | KM12 colon 72.9%

COc1c(N2CC3CCCNC3C2)c(F)cc2c(=O)c(C(=O)N/N=C/c3c[nH]c4ccccc34)cn(C3CC3)c12 (configuration not stated)
inactive: T-47D breast 116% | BT-549 breast 100% | MDA-MB-435 melanoma 105% | SW-620 colon 90.7% | MCF7 breast 55% | HCT-116 colon 56.7% | HCC-2998 colon 119% | KM12 colon 98.7%

CC(c1ccccc1)N1CSc2nc3ncncc3n2C1 (configuration not stated)
inactive: T-47D breast 34% | BT-549 breast 59% | MDA-MB-435 melanoma 23.5% | SW-620 colon 41.1% | HCT-116 colon 19.2% | HCC-2998 colon 23.8% | KM12 colon 21.8%
active: MCF7 breast 5.38%

O=C(Nc1cccc(Cl)c1)Nc1nc2ccc([N+](=O)[O-])cc2o1
inactive: BT-549 breast 24% | MDA-MB-435 melanoma 19.2% | MCF7 breast 12.1% | HCC-2998 colon 24.3%
active: T-47D breast -10.9% | SW-620 colon 7.83% | HCT-116 colon 5.21% | KM12 colon 7.17%

Cc1ccc(-c2nnc(SCc3ccc(O)c4ncccc34)n2-c2ccccc2)cc1
active: T-47D breast 5.79% | MDA-MB-435 melanoma 9.9% | MCF7 breast 4.47% | HCT-116 colon 6.12% | KM12 colon 2.4%
inactive: BT-549 breast 18.4% | SW-620 colon 12.9% | HCC-2998 colon 22.3%

CCc1ccc(SC2c3ccc(N(CC)CC)cc3Oc3nc(N)c(C#N)c(N)c32)cc1 (configuration not stated)
inactive: BT-549 breast 65.9%
active: T-47D breast -27.3% | MDA-MB-435 melanoma -0.759% | SW-620 colon -24.8% | MCF7 breast -84.9% | HCT-116 colon -83.1% | HCC-2998 colon -83% | KM12 colon -57.9%

COc1ccc([C@H]2c3[nH]c4ccccc4c3C[C@H]3C(=O)N(C4CCN(Cc5c(Cl)cccc5Cl)CC4)CC(=O)N23)c(OC)c1
inactive: T-47D breast 83.6% | BT-549 breast 119% | MDA-MB-435 melanoma 102% | SW-620 colon 95.4% | MCF7 breast 84.3% | HCT-116 colon 92.6% | HCC-2998 colon 113% | KM12 colon 96.8%

CCCCCc1ccc(S(=O)(=O)Nc2cc(-c3csc(NC(=O)CN4CCN(C)CC4)n3)ccc2OC)cc1
active: T-47D breast -24.3% | MDA-MB-435 melanoma -84.1% | SW-620 colon -26.9% | MCF7 breast -63.8% | HCT-116 colon -70.8% | HCC-2998 colon -50.2%
inactive: BT-549 breast 87.7% | KM12 colon 25.8%

O=C(NNc1nc2cc(F)c(F)cc2n2c(CN3CC4CNCC4C3)ccc12)c1ncccn1 (configuration not stated)
active: MCF7 breast 9.66%
inactive: T-47D breast 13.8% | BT-549 breast 28.1% | MDA-MB-435 melanoma 20.4% | SW-620 colon 22.6% | HCT-116 colon 11.7% | HCC-2998 colon 24.7% | KM12 colon 19.2%

CCc1cccc2c3c(sc12)C(c1ccc(Cl)cc1)C(C#N)=C(/N=C/c1ccc(Cl)cc1)O3 (configuration not stated)
active: MDA-MB-435 melanoma -58.4% | HCC-2998 colon 7.72%
inactive: T-47D breast 25.7% | BT-549 breast 51.7% | SW-620 colon 29.3% | MCF7 breast 15.8% | HCT-116 colon 22.2% | KM12 colon 13.2%

CC(C)C[C@@H]1N[C@@]2(C(=O)Nc3ccccc32)[C@@H](c2ccc(F)cc2)[C@@H]1C(=O)c1ccc(O)cc1
inactive: T-47D breast 76.5% | BT-549 breast 113% | MDA-MB-435 melanoma 102% | SW-620 colon 101% | MCF7 breast 92.5% | HCT-116 colon 86.7% | HCC-2998 colon 108% | KM12 colon 96.1%

O=C(CNc1nc(-c2cccc([N+](=O)[O-])c2)cs1)Nc1cccc(Cl)c1
inactive: T-47D breast 100% | BT-549 breast 91.7% | MDA-MB-435 melanoma 105% | SW-620 colon 105% | MCF7 breast 91.3% | HCT-116 colon 112% | HCC-2998 colon 115% | KM12 colon 100%

O=C1[C@H]2Cc3c([nH]c4ccccc34)[C@@H](c3ccc(Cl)cc3)N2C(=O)CN1C1CCN(Cc2ccccc2)CC1
inactive: T-47D breast 55.9% | BT-549 breast 83.9% | MDA-MB-435 melanoma 43.8% | SW-620 colon 62.5% | MCF7 breast 12.6% | HCT-116 colon 33% | HCC-2998 colon 40.3% | KM12 colon 47.7%

COc1ccc(-c2nc3ccc(-c4nnc(SCC(=O)Nc5ccc(C(=O)/C=C/c6ccc(Cl)cc6)cc5)o4)cc3[nH]2)cc1
inactive: T-47D breast 92.8% | BT-549 breast 98.2% | MDA-MB-435 melanoma 99.3% | SW-620 colon 97% | MCF7 breast 78% | HCT-116 colon 100% | HCC-2998 colon 115% | KM12 colon 103%

COc1ccc(NCc2cn(-c3ccc(C(=O)O)cc3)nc2-c2cc(C(F)(F)F)cc(C(F)(F)F)c2)cc1
inactive: T-47D breast 76.6% | BT-549 breast 110% | MDA-MB-435 melanoma 101% | SW-620 colon 102% | MCF7 breast 90.9% | HCT-116 colon 95.2% | HCC-2998 colon 104% | KM12 colon 99.8%

c1ccc(C(c2nc3ncncc3[nH]2)N2CSc3nc4ncncc4n3C2)cc1 (configuration not stated)
inactive: T-47D breast 34.4% | BT-549 breast 73.1% | MDA-MB-435 melanoma 29.2% | SW-620 colon 79% | MCF7 breast 14.2% | HCT-116 colon 41.5% | HCC-2998 colon 55.6% | KM12 colon 51.7%

COc1cccc(N2CCN(c3ncnc4c3[nH]c3ccc(F)cc34)C[C@H]2C)c1
active: BT-549 breast -3.9%
inactive: T-47D breast 14.6% | MDA-MB-435 melanoma 19.4% | SW-620 colon 95.9% | MCF7 breast 37.2% | HCT-116 colon 41.9% | HCC-2998 colon 96.8% | KM12 colon 54.5%

CC1=N[C@@H]2CN(C(=O)OC(C)(C)C)C[C@@H]2n2c1cc1ccccc1c2=O
inactive: T-47D breast 98.8% | BT-549 breast 144% | MDA-MB-435 melanoma 108% | SW-620 colon 107% | MCF7 breast 95.6% | HCT-116 colon 103% | HCC-2998 colon 107% | KM12 colon 97.5%

COc1cc(OC)cc(C(=O)Nc2cccc(C#Cc3cccc4[nH]nc(N)c34)c2)c1
inactive: T-47D breast 31.2% | BT-549 breast 33.7% | SW-620 colon 15.9% | MCF7 breast 26.2% | HCT-116 colon 13% | HCC-2998 colon 43.3% | KM12 colon 12%
active: MDA-MB-435 melanoma -38.1%

— PubChem BioAssay (NCI)
